Among the data in PubChem BioAssay (NCI) are growth values, retold here.

This is part of a sample that, as a whole, favours compounds with a hit. Of some 83,000 tested, about 20% had one in any assay.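 Activity criterion: percent growth below 10, measured after cells in 96-well plates were exposed to a single compound concentration for 48 hours.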 A number with no mark means an inactive call. The source made the active and inactive calls.

Among the test systems are NCI-H23 lung; NCI-H226 lung; NCI-H322M lung; HOP-62 NSCLC; NCI-H460 lung; HOP-92 NSCLC; NCI-H522 lung; A549/ATCC NSCLC; 786-0 renal; COLO 205 colon; DU-145 prostate; K-562 leukemia; MALME-3M melanoma; MDA-MB-231 breast; RXF 393 renal; SF-268 CNS; SF-295 CNS; SF-539 CNS; UACC-257 melanoma; M14 melanoma.
Holding throughout (experiment): NCI-60 one-dose screen, 48 h (100 = growth as untreated, 0 = no growth, -100 = all killed)
Settings in all cases: 10 µM unless noted

Regarding `O=C1[C@H]2Cc3c([nH]c4ccccc34)[C@H](c3ccc(Cl)cc3)N2C(=O)CN1C1CCN(CC2CCCCC2)CC1`, the growth in the test with NCI-H23 lung is 75.8%; in the test with NCI-H226 lung, 88.2%; with NCI-H322M lung, 93.6%; in the test with HOP-62 NSCLC, 79.7%; in the test with NCI-H460 lung, 35.5%; in the test with HOP-92 NSCLC it was 70.5%. The growth was 71.5% with NCI-H522 lung; 64.4% in the test on A549/ATCC NSCLC; 75% with 786-0 renal; 51.4% with COLO 205 colon; 74.6% in the test with DU-145 prostate; 6.81% (active) in the test with K-562 leukemia. For the same compound, the growth was 45.8% with MALME-3M melanoma; 87% in the test with MDA-MB-231 breast; 45.8% with RXF 393 renal; 60.2% in the test on SF-268 CNS; 97.4% in the test with SF-295 CNS; 66.2% in the test with SF-539 CNS. The growth with UACC-257 melanoma was 75.1%; with M14 melanoma it was -56% (active).
On to `CN(C)c1ccc(-c2cc(-c3c[nH]c4ccccc34)nc(N)c2C#N)cc1`, for which the growth with NCI-H23 lung was 54.8%; with NCI-H226 lung, 62.8%; with NCI-H322M lung, 69.5%; with HOP-62 NSCLC, 33.3%; with NCI-H460 lung, 7.07% (active); with HOP-92 NSCLC, 27.5%. The growth in the test with NCI-H522 lung is 2.93% (active); in the test on A549/ATCC NSCLC, 25.4%; with 786-0 renal, 17.5%; with COLO 205 colon, 22.1%; with DU-145 prostate, 49.2%; with K-562 leukemia, 17.5%. Further, the growth is 64.4% in the test on MALME-3M melanoma; 36% in the test with MDA-MB-231 breast; 2.37% (active) with RXF 393 renal; 52.3% in the test with SF-268 CNS; 26.8% with SF-295 CNS; 37.5% with SF-539 CNS. Further, the growth in the test with UACC-257 melanoma is 56.9%; in the test on M14 melanoma, -27.1% (active).
In the case of `C/C(CC1(O)C(=O)Nc2ccccc21)=N\O` (stereo not given), the growth with NCI-H23 lung was 101%; in the test with NCI-H226 lung, 98%; in the test on NCI-H322M lung, 102%; in the test with HOP-62 NSCLC, 95.2%; in the test on NCI-H460 lung, 101%; in the test with HOP-92 NSCLC, 93.9%. Moreover, the growth was 91.3% in the test with NCI-H522 lung; 102% in the test on A549/ATCC NSCLC; 101% with 786-0 renal; 103% in the test on COLO 205 colon; 109% with DU-145 prostate; 99.6% in the test with K-562 leukemia. The growth in the test with MALME-3M melanoma is 96.2%; in the test with MDA-MB-231 breast it was 94.8%; with RXF 393 renal, 103%; in the test with SF-268 CNS, 98.3%; with SF-295 CNS, 98.6%; in the test with SF-539 CNS it was 94.7%. Moreover, the growth was 105% in the test with UACC-257 melanoma and 97.9% in the test with M14 melanoma.
For `CN1CCC[C@]2(C)[C@H]3CC[C@@H]4[C@@H]5[C@H]6OC[C@@]5(CCC6(C)C)CC[C@@]4(C)[C@]3(C)CC[C@H]2C1(C)C`, the growth in the test with NCI-H23 lung is 91%; in the test on NCI-H226 lung, 93.2%; in the test with NCI-H322M lung it was 87.8%; in the test with HOP-62 NSCLC it was 94.2%; in the test with NCI-H460 lung, 1.69% (active); in the test with HOP-92 NSCLC it was 50.6%. Moreover, the growth is 96.3% in the test with NCI-H522 lung; 71.7% with A549/ATCC NSCLC; 84.4% in the test with 786-0 renal; -8.01% (active) in the test with COLO 205 colon; 56.2% in the test with DU-145 prostate; 4.84% (active) with K-562 leukemia. The growth is 89.1% in the test on MALME-3M melanoma; 67.3% in the test with MDA-MB-231 breast; 74.5% with RXF 393 renal; 103% with SF-268 CNS; 103% with SF-295 CNS; 78.4% in the test with SF-539 CNS. The growth in the test on UACC-257 melanoma was 107%; in the test on M14 melanoma, 97.9%.
With `COc1ccc(/C=N/NC(=O)CSc2nc(-c3cnccn3)cc(-c3cccs3)c2C#N)cc1`, the growth is 72.8% with NCI-H23 lung; 75.1% in the test with NCI-H226 lung; 84.4% in the test on NCI-H322M lung; 53.4% with HOP-62 NSCLC; 37.4% in the test with NCI-H460 lung; 63.1% in the test on HOP-92 NSCLC. Moreover, the growth is 81.1% with NCI-H522 lung; 50.5% in the test with A549/ATCC NSCLC; 22.6% in the test with 786-0 renal; 68.1% with COLO 205 colon; 61.7% in the test on DU-145 prostate; 79.5% in the test with K-562 leukemia. In addition, the growth with MALME-3M melanoma was 91.9%; in the test with MDA-MB-231 breast it was 70.5%; with RXF 393 renal, 39.7%; with SF-268 CNS, 83.5%; in the test on SF-295 CNS it was 80.3%; in the test with SF-539 CNS, 39.1%. In addition, the growth in the test with UACC-257 melanoma was 95.9%; in the test with M14 melanoma, 77.4%.
In the case of `Nc1nc(=O)n([C@H]2C[C@H](O)[C@@H](CO)O2)cc1C=O`, the growth in the test with NCI-H23 lung was 112%; in the test with NCI-H226 lung, 111%; with NCI-H322M lung, 110%; in the test on HOP-62 NSCLC it was 95.6%; in the test with NCI-H460 lung, 103%; in the test with HOP-92 NSCLC, 57.7%. Also, the growth in the test with NCI-H522 lung was 102%; in the test with A549/ATCC NSCLC, 103%; in the test with 786-0 renal it was 102%; in the test on COLO 205 colon it was 14.5%; with DU-145 prostate it was 71.7%; in the test on K-562 leukemia it was 97.2%. The growth in the test on MALME-3M melanoma was 114%; with MDA-MB-231 breast it was 85.1%; with RXF 393 renal, 103%; in the test with SF-268 CNS it was 110%; in the test with SF-295 CNS it was 103%; in the test on SF-539 CNS, 100%. Also, the growth with UACC-257 melanoma is 115%; in the test on M14 melanoma it was 105%.
For the compound `Clc1ccc2[nH]cc(-c3nn4cc(-c5cccnc5)nc4s3)c2c1`, the growth was 92.8% in the test on NCI-H23 lung; 96.5% in the test on NCI-H226 lung; 98% with NCI-H322M lung; 82.2% with HOP-62 NSCLC; 99.9% with NCI-H460 lung; 83.6% in the test on HOP-92 NSCLC. Also, the growth is 97.1% in the test with NCI-H522 lung; 99.4% in the test on A549/ATCC NSCLC; 113% in the test with 786-0 renal; 88.9% in the test with COLO 205 colon; 107% in the test on DU-145 prostate; 94.7% with K-562 leukemia. The growth was 90.6% with MALME-3M melanoma; 71.7% in the test with MDA-MB-231 breast; 113% in the test on RXF 393 renal; 107% with SF-268 CNS; 96.7% with SF-295 CNS; 95.6% in the test with SF-539 CNS. Also, the growth in the test with UACC-257 melanoma is 109%; with M14 melanoma it was 99.2%.
Take `Cc1[nH]c(C(=O)Nc2ccccc2OCc2cccc(C(=O)NC3CCNC3)c2)c(Cl)c1Cl` (stereo not given): the growth with NCI-H23 lung was 8.19% (active); with NCI-H226 lung, 87.2%; in the test with NCI-H322M lung, 70.2%; in the test with HOP-62 NSCLC it was 6.22% (active); in the test on NCI-H460 lung it was -62.9% (active); with HOP-92 NSCLC, 70.2%. Further, the growth with NCI-H522 lung was -0.407% (active); in the test on A549/ATCC NSCLC it was -51.2% (active); in the test with 786-0 renal, -69.2% (active); in the test with COLO 205 colon it was -43.3% (active); in the test with DU-145 prostate, -84.8% (active); in the test on K-562 leukemia it was 0.128% (active). For the same compound, the growth in the test on MALME-3M melanoma was 74.2%; in the test on MDA-MB-231 breast it was -57.8% (active); with RXF 393 renal it was 78.8%; in the test with SF-268 CNS, 74.8%; with SF-295 CNS, -85% (active); in the test with SF-539 CNS, -75.6% (active). Also, the growth was 103% in the test with UACC-257 melanoma and 24.1% in the test with M14 melanoma.
